p53ts 32C kill – p53ts cell cytotoxicity, permissive temperature; H1299-p53A138V at 32C, ATP luminescence viability, 24 h; Potency, µM (doses to about 46.1 µM), actives largely listed as cytotoxic; actives 0.93% (n = 130,000); AID 924; further: nearly all actives have a fitted effect of over 55% in size
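ATP-content luminescence (ATPlite) read-out after 24 h compound exposure at 32C in H1299-p53A138V cells (600/well). Tested up to 46 uM. Normalized to DMSO (0%) and 100 uM tamoxifen (100% killing); Hill-fit AC50.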
Imprint erasure – genomic imprint erasure induction; Potency, µM (series often up to 60.7 µM), actives largely listed as activators; AID 1948; actives 0.02% (n = 110,000); mouse ES Peg3-LacZ reporter, beta-gal luminescence, 40 h
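Gelatin-coated wells received 300 freshly trypsinized female ES cells with a Peg3LacZ-Neo reporter on the maternal allele, then incubated 40 hours at 37C. BetaGlo was added for 5 minutes at room temperature before a single luminescence read.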
Ub-GFP proteasome – inhibits proteasome, raising ubiquitin-GFP reporter fluorescence | Ubiquitin-GFP reporter cells, proteasome inhibition, GFP fluorescence; response scale: untreated = 0%, 10 µM MG-132 = 100% | Potency, µM (top dose mostly 45.9 µM), most hits filed as activators | 67,000 tested, under 10 active | AID 526; active means well fitted activation curve with a large enough effect, not every such curve was filed as active; inconclusive means small, poorly fitted or top-dose-only effect, or another doubt; inactive means no such curve, though single readings can be large or run the other way
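Reporter cells (U2OS, ubiquitin-G76V-GFP fusion) are plated overnight, then treated 4 hr at 37 °C with compound titrations from 46 uM down to 2.9 nM. Activity is scaled against untreated cells and 10 uM MG-132.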
p53ts 39C tox – kills p53ts cells at the nonpermissive temperature | H1299-p53A138V viability at 39C, ATP luminescence, 24 h | Potency, µM (doses to about 46.1 µM), hits mostly cytotoxic | actives 1.5% (n = 130,000) | AID 902; further: nearly all actives have a fitted effect of over 55% in size
GFP derepression – epigenetic modulators derepressing GFP locus in mouse cells. actives 0.09% (n = 68,000). Potency, µM (top dose mostly 46.1 µM). mouse C127i GFP locus derepression, cytometry, 30 h
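Read-out is the number of GFP-positive cells, scored as fluorescent objects 20 to 120 um wide, reflecting derepression of a silenced CMV-GFP reporter in murine C127i cells after 30 h compound exposure at 37 C.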
HBB splicing – hemoglobin beta splicing modulation. HBB splicing reporter cell assay, activation; EGFP reporter with mutant IVS2-654 intron; response scale: normalised to 500 nM splice-correcting PNA. Potency, µM (doses to about 46.1 µM), hits mostly activators. actives 0.06% (n = 65,000)
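Compounds were applied for 2 days to HeLa EGFP-654 cells, 500/well in Optimem with 2% FCS. The reporter's EGFP is disrupted by mis-splicing of beta-globin intron IVS2-654. Readout: summed well GFP fluorescence from 488 nm laser scanning; reference was 500 nM antisense […] 654 PNA.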
A number is an active result; – = inactive; ? = inconclusive; · = not tested or not shown; ! = repeats disagree; [ ] = another dose, or the depositor's remark. Most compounds without a hit are left out; they make up all but 1.6% or so of the library. Unless noted, the call rests on the fitted dose curve; in most records, active means well fitted curve in the direction sought with a large enough effect; inconclusive means small, poorly fitted or top-dose-only effect, or another doubt; inactive means no such curve, though single readings can be large; an effect the other way counts as inactive or inconclusive.

SMILES	p53ts 32C kill	Imprint erasure	Ub-GFP proteasome	p53ts 39C tox	GFP derepression	HBB splicing
Oc1ccc(NCc2ccccc2OCc2ccccc2Cl)cc1	–	–[10.9 µM]	·	–	·	·
CN=c1scc(-c2cccs2)n1/N=C/c1ccc(O)c(O)c1O	·	·	·	6.3µM	·	·
CCCCN(CCCC)CC(O)Cn1cc(/C=C/C(=O)c2ccccc2)c2ccccc21 (stereo unspecified)	?	–[10.9 µM]	·	?	·	·
COCCn1c(C)cc(C(=O)CSc2nnc(C)s2)c1C	13µM	–	–	13µM	–	–
O=C1c2[nH]nc(-c3ccccc3O)c2C(c2ccc(Cl)cc2)N1CCc1ccccc1 (stereo unspecified)	20µM	–[10.9 µM]	·	?	·	·
O=C(NCc1ccccc1Cl)c1ccc2c(O)c(S(=O)(=O)c3ccccc3)c(=O)[nH]c2c1	–	–[10.9 µM]	·	–	·	·
Oc1c(CN2CCc3ccccc3C2)cc(Cl)c2cccnc12	13µM	–	–	4µM	·	–
CCCC(=O)Nc1ccc(NC(=O)c2ccccc2OC)cn1	–	–	–	–	–	–
Cc1ccccc1CNC(=O)c1ccc(NC(=O)c2nsc3ccccc23)cc1	?	–[10.9 µM]	·	?	·	·
CCOC(=O)c1ccc(NC(=O)c2nsc3ccccc23)cc1	?	–[10.9 µM]	·	13µM	·	·
CC1=C(c2ccc(C(C)C)cc2)S(=O)(=O)N=C1N1CCC(C(=O)Nc2ccc(C)cc2)CC1	?	–[10.9 µM]	·	13µM	·	·
O=C(Nc1nc2c(s1)C(=O)CCC2)c1ccccc1	13µM	–	–	16µM	–	–
COc1ccc(Nc2c3c(nc4ccc(NC(=O)c5cc(Cl)ccc5OC)cc24)CCCC3)cc1OC	5.6µM	–[10.9 µM]	·	5µM	·	·
CCc1ccc(NC(=O)c2ccc(F)c(S(=O)(=O)NC3CCCCCC3)c2)cc1	–	–[10.9 µM]	·	–	·	·
Clc1ccc(-c2csc(-c3nc(-c4ccc(Br)s4)cs3)n2)cc1	–	–[10.9 µM]	·	–	·	·
COc1ccc(-c2nc3scc(CCNS(=O)(=O)c4ccc5c(c4)OCCO5)n3n2)cc1	–	–[10.9 µM]	·	?	·	·
Cc1ccn2cc(C(=O)Nc3ccccc3N3CCOCC3)nc2c1	–	–	–	–	–	–
CC(=O)c1ccc(S(=O)(=O)Nc2cccc(-c3ccc(N4CCCCC4)nn3)c2)cc1	10µM	–[10.9 µM]	·	5.01µM	·	·
O=C(NCCc1ccccc1)c1ccc(CSc2nc3cccnc3n2Cc2ccc(F)cc2)cc1	–	·	·	·	·	·
O=C(Nc1ccccc1C(F)(F)F)c1cc(-c2ccc3c(c2)OCCO3)on1	?	–[10.9 µM]	·	?	·	·
N#Cc1c(C(F)(F)F)cc(-c2ccco2)nc1SCc1ccccn1	–	–	–	–	?	15.8µM
O=C(Nc1ccc(C(F)(F)F)cc1)c1cc(S(=O)(=O)NC2CCCCCC2)ccc1F	–	–[10.9 µM]	·	?	·	·
CNC(=O)c1ccc(NC(=O)c2nsc3ccccc23)cc1	7.9µM	–[10.9 µM]	·	7.9µM	·	·
Cc1cccc(Cn2c(N(C)Cc3ccccc3)nc3c2c(=O)[nH]c(=O)n3C)c1	6.3µM	–	–	5µM	·	–
O=c1cc(-c2ccccc2)oc2c1ccc1ccccc12	–	–	–	32µM	–[9.22 µM]	·
SMILES	p53ts 32C kill	Imprint erasure	Ub-GFP proteasome	p53ts 39C tox	GFP derepression	HBB splicing
CNS(=O)(=O)c1ccc(NC(=O)c2cnn3c(C(F)F)cc(-c4ccccc4)nc23)cc1	–	–[10.9 µM]	·	13µM	·	·
COc1cccc(NC(=O)c2oc3ccccc3c2NC(=O)c2ccccc2C)c1	–	?	·	–	·	·
CCC(Nc1ccc(-c2nc(-c3ccccn3)no2)cc1[N+](=O)[O-])c1ccccc1 (stereo unspecified)	–	–[10.9 µM]	·	–	·	·
Cc1ccc(-c2c(C(=O)N3CCN(c4cccc(C)c4)C(C)C3)oc(=O)c3ccccc23)cc1 (stereo unspecified)	–	–[10.9 µM]	·	–	·	·
O=c1cc(C(F)(F)F)oc2c1ccc1ccccc12	–	·	·	–	·	·
COC(=O)c1ccc(NC(=O)c2cc(S(=O)(=O)N3CCOCC3)cn2C)cc1	–	–[10.9 µM]	·	–	·	·
CCCCCn1c(=N)n(CC(O)COc2cccc(C)c2)c2ccccc21 (stereo unspecified)	?	–[10.9 µM]	·	10µM	·	·
O=C(N[C@@H](Cc1ccccc1)C(=O)CCl)OCc1ccccc1	4µM	–	–	3.2µM	–	–
Cc1ccccc1Nc1c(-c2ccc(N3CCOCC3)cc2)nc2ncccn12	13µM	–[10.9 µM]	·	4µM	·	·
CCN(CC)CCC[C@H](C)Nc1c2ccc(Cl)cc2nc2ccc(OC)cc12	5µM	–	–	10µM	13µM!	13µM
O=C1C=CC2=C3c4cc(O)c(O)cc4C[C@@]3(O)COC2=C1O	·	·	–	·	–[9.22 µM]	·
O=C(CSc1cn(CC(=O)N2CCCC2)c2ccccc12)Nc1ccc(Cl)cc1	–	–[10.9 µM]	·	12.6µM	·	·
CCCn1ccc2c(OCC(=O)NCc3ccccc3Cl)cccc2c1=O	–	–[10.9 µM]	·	–	·	·
O=c1c(-c2cccs2)nc2cnc(N3CCNCC3)nc2n1-c1ccccc1	–	·	–	–	–[9.22 µM]	–
CCN(CC)C(=S)SSC(=S)N(CC)CC	·	–	–	·	1µM!	–
Cc1ccc(S(=O)(=O)Nc2cccc(-c3ccc(N4CCCC4)nn3)c2)c(C)c1	–	–[10.9 µM]	·	–	·	·
CCOC(=O)C1(Nc2nccs2)Sc2ccccc2NC1=O (stereo unspecified)	–	–	–	–	–	–
CC(=O)c1cccc(NC(=O)c2cc(-c3ccc(C)cc3)on2)c1	?	–	–	–	–	–
COc1cccc(-c2ccc3c(N)c(C(=O)c4ccc(Br)cc4)sc3n2)c1	?	–[10.9 µM]	·	13µM	·	·
Cc1ccc(-c2noc(-c3ccc(N4CCC(C)CC4)c([N+](=O)[O-])c3)n2)cc1	–	–[10.9 µM]	·	–	·	·
CCc1ccc(S(=O)(=O)Nc2cccc(-c3ccc(N4CCCCC4)nn3)c2)s1	12.6µM	–[10.9 µM]	·	15.8µM	·	·
Cc1ccc(OC(=O)c2cc(-c3ccc4c(c3)OCCO4)on2)c(C)c1	20µM	–[10.9 µM]	·	13µM	·	·
CC1CCCN(Cc2nc3c(c(=O)n(C)c(=O)n3C)n2Cc2ccc(Cl)cc2Cl)C1 (stereo unspecified)	–	–[10.9 µM]	·	–	·	·
Cn1c(=O)n(C)c2cc(N3CCOCC3)c(NS(=O)(=O)c3ccc(Br)cc3)cc21	–	–[10.9 µM]	·	–	·	·
CCOC(=O)C1(N(CC)CC)Sc2cc(C)ccc2NC1=O (stereo unspecified)	–	–	–	16µM	–	–
CC(=O)c1nc2ccccc2n1S(=O)(=O)c1ccc(C)cc1	–	–	–	–	–	–
CCn1c2ccccc2c2cc(CN3CCN(Cc4ccc(OC)c(OC)c4)CC3)ccc21	–	–[10.9 µM]	·	25µM	·	·
COc1cccc(C(=O)Nc2nc3c(s2)CCCC3)c1	10µM	–[10.9 µM]	·	13µM	·	·
O=C(Nc1cc(-c2nc3ccccc3o2)ccc1Cl)c1ccc(N2CCCCC2)c([N+](=O)[O-])c1	–	–[10.9 µM]	·	–	·	·
CCN1c2ccccc2NC2N=C(OC)C(c3ccccc3)C21 (stereo unspecified)	?	–	–	12.6µM	–	–[9.22 µM]
